Screening data: PubChem BioAssay, Broad Institute
The full list was thinned out, with hits kept by preference.
DUX4 inh = inhibitors of DUX4-driven ZSCAN4 reporter expression, primary screen, 293T cells, Gaussia and Italica luciferase; 293T-iDUX4 ZSCAN4-Gaussia luciferase reporter, 24 h; active compounds read low; activity change, negative = inhibition, % (no concentration beside the values); 0.8% of 37,000 active;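 active = mean inhibition of at least 10% in the main channel, exceeding the control channel by a set limit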
A number is an active result; – = inactive; ! = repeats disagree.

SMILES	DUX4 inh
O=C(C1CCCCC1)N1CC2(C1)[C@H](c1ccccc1)[C@@H](CO)N2Cc1ccc(Cl)cc1	-51
COc1ccc2c3c([nH]c2c1)[C@H](CO)NCC31CCN(C(=O)Cc2ccncc2)CC1	–
O=C(c1ccccn1)N1CC2(C1)[C@H](c1ccccc1)[C@H](CO)N2C(=O)C1CCC1	–
CC(=O)N1CC(=O)N2[C@H](C1)[C@H](c1ccc(-c3ccc(C)cc3)cc1)[C@@H]2CO	–
O=S(=O)(c1ccccc1F)N1CC[C@H]2[C@H](CO)Nc3ccc(-c4ccccc4F)cc3[C@H]21	–
CC=Cc1ccc2n(c1=O)C[C@H]1[C@H](CO)[C@@H](C(=O)NC3Cc4ccccc4C3)[C@@H]2N1C(C)=O (mixture of isomers)	–
O=C([C@@H]1[C@@H](CO)[C@@H]2Cn3c(ccc(C4=CCCC4)c3=O)[C@H]1N2C(=O)c1ccccc1)N1CCOCC1	–
COc1ccc(C#Cc2ccc([C@H]3[C@H](CO)N4CCCCN(S(=O)(=O)c5ccccc5)C[C@@H]34)cc2)cc1	-30
COCCNC(=O)C[C@@H]1C[C@@H]2c3cc(NC(=O)Nc4ccccc4F)ccc3O[C@@H]2[C@@H](CO)O1	–
N#Cc1ccc(-c2ccc([C@@H]3[C@H](CO)N4C(=O)CN(C(=O)Cc5ccccc5)C[C@@H]34)cc2)cc1	–
C[C@H](CO)N1C[C@H](C)[C@@H](CN(C)C(=O)c2cccnc2)Oc2cc(C#CC3(O)CCCC3)ccc2S1(=O)=O	–
O=C(NCC1CC1)[C@H]1[C@H](CO)[C@H]2Cn3c(cccc3=O)[C@H]2N1Cc1cccc(F)c1	–
C[C@@H]1CN([C@H](C)CO)C(=O)c2c(c3ccccc3n2C)-c2ccccc2CO[C@@H]1CN(C)Cc1ccc(Cl)c(Cl)c1	-19
CO[C@H]1CN(C)C(=O)c2ccc(NS(C)(=O)=O)cc2OC[C@H](C)N(Cc2ccccc2)C[C@H]1C	–
C[C@H]1CN([C@@H](C)CO)C(=O)CCCn2nncc2CO[C@H]1CN(C)Cc1ccc(O)cc1	–
CC(=O)N1CC(=O)N2[C@H](CO)[C@H](c3ccc(C#Cc4cccnc4)cc3)[C@@H]2C1	-10.9
COc1ccc2c3c([nH]c2c1)[C@H](CO)N(C(=O)c1ccncc1)CC31CCN(C)CC1	–
N#Cc1cccc(-c2ccc(C3[C@@H]4CN(C(=O)c5cccnc5)C[C@H]3N4)cc2)c1 (stereo partly drawn)	–
COc1ccccc1C#Cc1ccc2c(c1)[C@@H]1[C@@H](CCN1C(=O)c1ccc(F)cc1)[C@@H](CO)N2	–
COc1ccc2c3c([nH]c2c1)[C@@H](CO)N(C(=O)c1ccc(F)cc1)CC31CCN(C(=O)NC(C)C)CC1	-15.7
O=C(CN1CCOCC1)N1CC[C@H]2[C@H](CO)Nc3ccc(-c4ccccc4)cc3[C@H]21	–
CCC(=O)N1[C@H](C(=O)N2CCCCC2)[C@@H](CO)[C@@H]2Cn3c(cccc3=O)[C@@H]21	–
N#Cc1cccc(-c2ccc(C3[C@@H]4CN(Cc5cocn5)C[C@H]3N4)cc2)c1 (stereo partly drawn)	–
O=C(C[C@H]1CC[C@H](NC(=O)Nc2cc(F)ccc2F)[C@H](CO)O1)Nc1ccc(-c2ccccc2)cc1	–
O=C(C[C@H]1CC[C@H]2NC[C@H](O)COC[C@@H]2O1)NCc1ccc2c(c1)OCO2	–
SMILES	DUX4 inh
C[C@@H]1CCCCO[C@H](CN(C)C(=O)NC2CCCCC2)[C@@H](C)CN([C@H](C)CO)C(=O)c2cc(NC(=O)Nc3cccc4ccccc34)ccc2O1	–
CCCC(=O)Nc1ccc2c(c1)OC[C@H](C)N(Cc1cncnc1)C[C@H](C)[C@@H](OC)CN(C)C2=O	–
O=C(NC1CCCCC1)N1CC2(C1)[C@H](c1ccccc1)[C@H](CO)N2CC1CC1	–
CC(=O)N1CC(=O)N2[C@H](CO)[C@@H](c3ccc(C#Cc4cccnc4)cc3)[C@@H]2C1	–
C[C@H](CO)N1C[C@H](C)[C@H](CN(C)Cc2cccc(O)c2)OCc2ccccc2-c2c(n(C)c3ccccc23)C1=O	-29
O=C(Nc1ccccc1F)N1CCCCN2[C@H](CO)[C@H](c3ccc(C#Cc4cccnc4)cc3)[C@H]2C1	-36
C/C=C/c1ccc(C2[C@@H]3CN(Cc4ccc5c(c4)OCO5)C[C@H]2N3)cc1 (stereo partly drawn)	–
CNC[C@H]1OCCCC[C@@H](C)Oc2ccc(NC(=O)Cc3ccccc3)cc2C(=O)N([C@H](C)CO)C[C@H]1C	–
C[C@@H]1CN([C@@H](C)CO)C(=O)c2c(c3ccccc3n2C)-c2ccccc2CO[C@H]1CN(C)Cc1cccc(O)c1	–
COc1ccc(S(=O)(=O)N2[C@@H]3CNC[C@H]2C3c2ccc(-c3ccccc3F)cc2)cc1 (stereo partly drawn)	–
COCC(=O)N1CC2(C1)CN(Cc1ccccc1Cl)[C@H](CO)c1[nH]c3cc(OC)ccc3c12	–
COc1ccccc1CN1[C@H](CO)[C@@H](c2ccccc2)C12CN(C(C)=O)C2	–
COc1ccc(CNC(=O)C[C@@H]2CC[C@H](NC(=O)CN(C)C)[C@@H](CO)O2)cc1	–
C[C@@H]1CN([C@@H](C)CO)C(=O)c2c(c3ccccc3n2C)-c2ccccc2CO[C@H]1CN(C)Cc1ccncc1	–
COCCNC(=O)C[C@@H]1C[C@H]2c3cc(NC(=O)Nc4ccccc4F)ccc3O[C@H]2[C@H](CO)O1	–
COc1ccc2c3c([nH]c2c1)[C@@H](CO)N(Cc1ccccc1F)CC31CN(C(=O)C2CCOCC2)C1	–
COc1ccc2c3c(n(C)c2c1)[C@@H](CO)N(CC1CC1)CC31CN(C(=O)c2ccccc2)C1	-32.1
O=C(c1ccncc1)N1C[C@@H]2[C@H](c3ccccc31)[C@@H](CO)N2C(=O)c1ccncc1	–
Cc1noc(C)c1NC(=O)Nc1ccc2c(c1)C(=O)N(C)[C@H]1CC[C@@H](CC(=O)NCc3ccc(Cl)cc3)O[C@@H]1CO2	–
CN1[C@@H]2Cn3c(ccc(-c4cccc(F)c4)c3=O)[C@H]1[C@@H](C(=O)N1CCCCC1)[C@@H]2CO	–
CCC(=O)N1CC[C@@H]2[C@H](CO)Nc3ccc(C#Cc4ccc(OC)cc4)cc3[C@@H]21	–
O=C(c1cccnc1)N1CCCCN2[C@H](C1)[C@@H](c1ccc(C#Cc3ccccn3)cc1)[C@@H]2CO	–
CCCNC(=O)N1CC2(CCN(S(C)(=O)=O)CC2)c2c(n(C)c3cc(OC)ccc23)[C@H]1CO	–
COc1cccc(-c2ccc(C3[C@@H]4CN(S(=O)(=O)c5ccccc5F)C[C@H]3N4)cc2)c1 (stereo partly drawn)	–
CCCC#Cc1ccc([C@H]2[C@H](CO)N3C(=O)CN(C(=O)Nc4cccc(F)c4)C[C@@H]23)cc1	-69.3
COc1ccc2c3c(n(C)c2c1)[C@@H](CO)N(CC1CC1)CC31CN(C(=O)c2ccc(F)cc2)C1	-26.0
COC(=O)C[C@H]1CC[C@@H]2[C@H](COc3ccc(NS(=O)(=O)c4ccccc4Cl)cc3C(=O)N2C)O1	–
COCC#Cc1ccc([C@H]2[C@@H](CO)N3CCCCN(Cc4cccnc4)C[C@H]23)cc1	–
C[C@H]1CN([C@@H](C)CO)C(=O)c2c(c3ccccc3n2C)-c2ccccc2CO[C@H]1CN(C)Cc1cccc(C(=O)O)c1	–
